Results reported in the supplement of paper PMC4466140.

Biological target: ScBbc1
Assay: SPOT peptide array binding signal intensity (averaged, normalized) (arbitrary units (background-subtracted, floor 0; scale differs between SH3 domains)); higher = stronger binding of the SH3 domain to the peptide
Procedure: (§1)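 GST-tagged SH3 domains from S. cerevisiae (Sc), A. gossypii (Ag), C. albicans (Ca) and S. pombe (Sp) were incubated at 10 ug/ml overnight at 4 C on cellulose SPOT membranes carrying 292 synthetic 15-mer peptides mined from the S. cerevisiae proteome (cysteines replaced by serines). Binding was detected with anti-GST antibody, HRP secondary and chemiluminescence, quantified with Genespotter, and reported as normalized spot intensities averaged over biological replicates.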

Binder | SPOT peptide array binding signal intensity
KTKQQKPAIPQKKSF | 3

Biological target: ScBem1-D1
Assay: as above
Procedure: as §1

Binder | SPOT peptide array binding signal intensity
KTKQQKPAIPQKKSF | 15

Biological target: ScBzz1-D1
Assay: as above
Procedure: as §1

Binder | SPOT peptide array binding signal intensity
KTKQQKPAIPQKKSF | 37

Biological target: ScBzz1-D2
Assay: as above
Procedure: as §1

Binder | SPOT peptide array binding signal intensity
KTKQQKPAIPQKKSF | 19.5

Biological target: ScCyk3
Assay: as above
Procedure: as §1

Binder | SPOT peptide array binding signal intensity
KTKQQKPAIPQKKSF | ≤ 0

Biological target: ScFus1
Assay: as above
Procedure: as §1

Binder | SPOT peptide array binding signal intensity
KTKQQKPAIPQKKSF | ≤ 0

Biological target: ScHof1
Assay: as above
Procedure: as §1

Binder | SPOT peptide array binding signal intensity
KTKQQKPAIPQKKSF | 7.75

Biological target: ScHse1
Assay: as above
Procedure: as §1

Binder | SPOT peptide array binding signal intensity
KTKQQKPAIPQKKSF | 54.5

Biological target: ScLsb1
Assay: as above
Procedure: as §1

Binder | SPOT peptide array binding signal intensity
KTKQQKPAIPQKKSF | 4

Biological target: ScLsb2
Assay: as above
Procedure: as §1

Binder | SPOT peptide array binding signal intensity
KTKQQKPAIPQKKSF | ≤ 0

Biological target: ScLsb3
Assay: as above
Procedure: as §1

Binder | SPOT peptide array binding signal intensity
KTKQQKPAIPQKKSF | 328

Biological target: ScLsb4
Assay: as above
Procedure: as §1

Binder | SPOT peptide array binding signal intensity
KTKQQKPAIPQKKSF | ≤ 0

Biological target: ScMyo3
Assay: as above
Procedure: as §1

Binder | SPOT peptide array binding signal intensity
KTKQQKPAIPQKKSF | 19

Biological target: ScMyo5
Assay: as above
Procedure: as §1

Binder | SPOT peptide array binding signal intensity
KTKQQKPAIPQKKSF | 4.75

Biological target: ScNbp2
Assay: as above
Procedure: as §1

Binder | SPOT peptide array binding signal intensity
KTKQQKPAIPQKKSF | ≤ 0

Biological target: ScPex13
Assay: as above
Procedure: as §1

Binder | SPOT peptide array binding signal intensity
KTKQQKPAIPQKKSF | 0.75

Biological target: ScRvs167
Assay: as above
Procedure: as §1

Binder | SPOT peptide array binding signal intensity
KTKQQKPAIPQKKSF | 4.67

Biological target: ScSho1
Assay: as above
Procedure: as §1

Binder | SPOT peptide array binding signal intensity
KTKQQKPAIPQKKSF | 3

Biological target: ScSla1-D1-D2
Assay: as above
Procedure: as §1

Binder | SPOT peptide array binding signal intensity
KTKQQKPAIPQKKSF | 213

Biological target: ScSla1-D3
Assay: as above
Procedure: as §1

Binder | SPOT peptide array binding signal intensity
KTKQQKPAIPQKKSF | 7.25

Biological target: SpAbp1-D1
Assay: as above
Procedure: as §1

Binder | SPOT peptide array binding signal intensity
KTKQQKPAIPQKKSF | 1420

Biological target: SpBbc1
Assay: as above
Procedure: as §1

Binder | SPOT peptide array binding signal intensity
KTKQQKPAIPQKKSF | 2.5

Biological target: SpBzz1-D1
Assay: as above
Procedure: as §1

Binder | SPOT peptide array binding signal intensity
KTKQQKPAIPQKKSF | 256

Biological target: SpBzz1-D2
Assay: as above
Procedure: as §1

Binder | SPOT peptide array binding signal intensity
KTKQQKPAIPQKKSF | 2

Biological target: SpCyk3
Assay: as above
Procedure: as §1

Binder | SPOT peptide array binding signal intensity
KTKQQKPAIPQKKSF | ≤ 0

Biological target: SpHof1
Assay: as above
Procedure: as §1

Binder | SPOT peptide array binding signal intensity
KTKQQKPAIPQKKSF | 0.5

Biological target: SpHof1-2
Assay: as above
Procedure: as §1

Binder | SPOT peptide array binding signal intensity
KTKQQKPAIPQKKSF | 5.75

Biological target: SpHof1-3
Assay: as above
Procedure: as §1

Binder | SPOT peptide array binding signal intensity
KTKQQKPAIPQKKSF | 134

Biological target: SpHse1
Assay: as above
Procedure: as §1

Binder | SPOT peptide array binding signal intensity
KTKQQKPAIPQKKSF | 3.75

Biological target: SpLsb1
Assay: as above
Procedure: as §1

Binder | SPOT peptide array binding signal intensity
KTKQQKPAIPQKKSF | 5.5

Biological target: SpLsb4
Assay: as above
Procedure: as §1

Binder | SPOT peptide array binding signal intensity
KTKQQKPAIPQKKSF | 22.5

Biological target: SpMyo1
Assay: as above
Procedure: as §1

Binder | SPOT peptide array binding signal intensity
KTKQQKPAIPQKKSF | 5

Biological target: SpNbp2
Assay: as above
Procedure: as §1

Binder | SPOT peptide array binding signal intensity
KTKQQKPAIPQKKSF | ≤ 0

Biological target: SpPex13
Assay: as above
Procedure: as §1

Binder | SPOT peptide array binding signal intensity
KTKQQKPAIPQKKSF | ≤ 0

Biological target: SpRvs167
Assay: as above
Procedure: as §1

Binder | SPOT peptide array binding signal intensity
KTKQQKPAIPQKKSF | 1

Biological target: SpSla1-D1-D2
Assay: as above
Procedure: as §1

Binder | SPOT peptide array binding signal intensity
KTKQQKPAIPQKKSF | 3

Biological target: SpSla1-D3
Assay: as above
Procedure: as §1

Binder | SPOT peptide array binding signal intensity
KTKQQKPAIPQKKSF | 1
